Measured values: PubChem BioAssay AID1159580 (chemical genetic matrix, 2015)
Out of some 5,500 compounds screened, about 2,000 (36%) were called active. Another 18% or so got no clear call; they are omitted. Cut-off read from the data, not from the text of the source: active = normalized growth mostly below about 0.91 (no sharp cut-off); inconclusive = no clear call, values can overlap the other calls; inactive = mostly above about 0.92. The list shows a part of the results.

Test: chemical genetic growth profiling, strain panel (AID 1159580);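 note: tested at 20 µM; growth read once vehicle control cultures reached saturation at 30 °C; 1 = growth at the plate median or of vehicle wells; lower values mean less growth of the strain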
Conditions: S. cerevisiae deletion strains, growth OD
[1] = locus YDL101C, strain DUN1, active compounds read low
[2] = locus YHR030C, strain SLT2, active compounds read low
[3] = locus YAR019C, strain CDC15, active compounds read low
[4] = locus YBL105C, strain PKC1, active compounds read low
[5] = locus YBR135W, strain CKS1, active compounds read low
[6] = locus YBR136W, strain MEC1, active compounds read low
[7] = locus YBR160W, strain CDC28, active compounds read low
[8] = locus YDL017W, strain CDC7, active compounds read low
[9] = locus YDL028C, strain MPS1, active compounds read low
[10] = locus YDL108W, strain KIN28, active compounds read low
[11] = locus YDL132W, strain cdc53, active compounds read low
[12] = locus YDL214C, strain PRR2, active compounds read low
[13] = locus YDR052C, strain DBF4, active compounds read low
[14] = locus YDR054C, strain cdc34, active compounds read low
[15] = locus YDR226W, strain ADK1, active compounds read low
[16] = locus YDR477W, strain SNF1, active compounds read low
[17] = locus YER123W, strain YCK3, active compounds read low
[18] = locus YER133W, strain GLC7, active compounds read low
[19] = locus YFL009W, strain cdc4, active compounds read low
[20] = locus YFL029C, strain CAK1, active compounds read low
[21] = locus YFR003C, strain YPI1, active compounds read low
[22] = locus YFR019W, strain FAB1, active compounds read low
[23] = locus YFR028C, strain CDC14, active compounds read low
[24] = locus YGR040W, strain KSS1, active compounds read low
[25] = locus YGR052W, strain FMP48, active compounds read low
[26] = locus YGR092W, strain DBF2, active compounds read low
[27] = locus YHR079C, strain IRE1, active compounds read low
[28] = locus YHR082C, strain KSP1, active compounds read low
[29] = locus YHR205W, strain SCH9, active compounds read low
[30] = locus YIL147C, strain SLN1, active compounds read low
[31] = locus YJL095W, strain BCK1, active compounds read low
[32] = locus YJL128C, strain PBS2, active compounds read low
[33] = locus YJL157C, strain FAR1, active compounds read low
[34] = locus YJR016C, strain ILV3, active compounds read low
[35] = locus YJR066W, strain TOR1 (second series), active compounds read low
[36] = locus YJR066W, strain TOR1, active compounds read low
[37] = locus YKL048C, strain ELM1, active compounds read low
[38] = locus YKL067W, strain YNK1, active compounds read low
[39] = locus YKL101W, strain HSL1, active compounds read low
[40] = locus YKL193C, strain SDS22, active compounds read low
[41] = locus YKL203C, strain TOR2, active compounds read low
[42] = locus YLR113W, strain HOG1, active compounds read low
[43] = locus YLR133W, strain CKI1, active compounds read low
[44] = locus YLR403W, strain SFP1, active compounds read low
[45] = locus YML070W, strain DAK1, active compounds read low
[46] = locus YMR001C, strain CDC5, active compounds read low
[47] = locus YMR205C, strain PFK2 (second series), active compounds read low
[48] = locus YMR277W, strain FCP1, active compounds read low
[49] = locus YNL006W, strain LST8, active compounds read low
[50] = locus YNL020C, strain ARK1, active compounds read low
[51] = locus YNL161W, strain CBK1, active compounds read low
[52] = locus YNL183C, strain NPR1, active compounds read low
[53] = locus YNL207W, strain RIO2, active compounds read low
[54] = locus YNL222W, strain SSU72, active compounds read low
[55] = locus YNL307C, strain MCK1 (second series), active compounds read low
[56] = locus YOL078W, strain AVO1, active compounds read low
[57] = locus YOL136C, strain PFK27, active compounds read low
[58] = locus YOR061W, strain CKA2, active compounds read low
[59] = locus YOR119C, strain RIO1, active compounds read low
[60] = locus YOR231W, strain MKK1, active compounds read low
[61] = locus YOR329C, strain SCD5, active compounds read low
[62] = locus YPL031C, strain PHO85, active compounds read low
[63] = locus YPL153C, strain RAD53, active compounds read low
[64] = locus YPL204W, strain HRR25, active compounds read low
[65] = locus YPL209C, strain IPL1, active compounds read low
[66] = locus YPL256C, strain CLN2, active compounds read low
[67] = locus YPR025C, strain CCL1, active compounds read low
[68] = locus YPR106W, strain ISR1, active compounds read low
[69] = locus YPR111W, strain DBF20, active compounds read low
[70] = strain NNK1, active compounds read low
[71] = strain TSCII, active compounds read low

Measured: normalized growth

CC(C)(C)OC(=O)NCc1n[nH]c(=S)n1-c1ccccc1
inactive: locus YAL013W, strain DEP1, active compounds read low 1.03 | locus YBR229C, strain ROT2, active compounds read low 1.01 | [1] 1.02 | locus YDL134C, strain PPH21, active compounds read low 1.01 | locus YDR150W, strain NUM1, active compounds read low 1 | locus YEL061C, strain CIN8, active compounds read low 0.993 | locus YGR078C, strain PAC10, active compounds read low 1.01 | locus YGR229C, strain SMI1, active compounds read low 0.999 | [2] 1.09 | locus YHR087W, strain rtc3, active compounds read low 1.01 | locus YJR043C, strain POL32, active compounds read low 1.04 | locus YJR075W, strain HOC1, active compounds read low 0.995 | locus YLR039C, strain RIC1, active compounds read low 0.998 | locus YLR058C, strain SHM2 (second series), active compounds read low 1.02 | locus YLR085C, strain ARP6, active compounds read low 1.02 | locus YLR262C, strain YPT6, active compounds read low 1.07 | locus YML094W, strain GIM5, active compounds read low 1.01 | locus YMR219W, strain ESC1, active compounds read low 1.01 | locus YMR263W, strain SAP30, active compounds read low 1.01 | locus YNL153C, strain GIM3, active compounds read low 0.958 | locus YNL298W, strain CLA4 (second series), active compounds read low 1.06 | locus YNL322C, strain KRE1, active compounds read low 0.999 | locus YNR030W, strain Alg12, active compounds read low 1.01 | locus YPL055C, strain LGE1, active compounds read low 1.02 | locus YPL241C, strain CIN2, active compounds read low 0.994 | locus YPR135W, strain CTF4, active compounds read low 1.12

FC(F)(F)Sc1ccc(OCc2n[nH]c(=S)n2-c2ccccc2)cc1
active: [2] 0.814 | [42] 0.82 | [66] 0.82
inactive: [3] 0.989 | [4] 0.983 | [5] 0.988 | [6] 0.983 | [7] 0.988 | [8] 0.987 | [9] 0.986 | [1] 0.981 | [10] 0.987 | [11] 0.993 | [12] 0.945 | [13] 0.989 | [14] 0.978 | [15] 0.981 | [16] 0.943 | [17] 0.873 | [18] 0.911 | [19] 0.983 | [20] 0.989 | [21] 0.988 | [22] 0.936 | [23] 0.993 | [24] 0.949 | [25] 0.939 | [26] 0.874 | [27] 0.896 | [28] 0.963 | [29] 0.957 | [30] 0.984 | [31] 0.917 | [32] 0.94 | [33] 0.92 | [34] 0.984 | [35] 0.906 | [36] 0.945 | [37] 0.953 | [38] 0.934 | [39] 0.891 | [40] 0.994 | [41] 0.961 | [43] 0.938 | [44] 0.954 | [45] 0.92 | [46] 0.991 | [47] 0.946 | [48] 0.992 | [49] 0.986 | [50] 0.904 | [51] 0.986 | [52] 0.879 | [53] 0.985 | [54] 0.99 | [55] 0.91 | [56] 0.996 | [57] 0.931 | [58] 0.971 | [59] 1 | [60] 0.907 | [61] 0.985 | [62] 0.909 | [63] 0.916 | [64] 0.893 | [65] 0.984 | [67] 0.989 | [68] 0.979 | [69] 0.959 | [70] 0.977 | [71] 0.983

FC(F)(F)Oc1ccc(OCc2n[nH]c(=S)n2-c2ccc(Cl)cc2)cc1
inactive: [3] 0.984 | [4] 0.986 | [5] 0.989 | [6] 0.996 | [7] 0.991 | [8] 0.995 | [9] 0.99 | [1] 0.983 | [10] 0.987 | [11] 0.981 | [12] 1 | [13] 0.987 | [14] 0.989 | [15] 0.98 | [16] 0.994 | [17] 0.889 | [18] 1 | [19] 0.988 | [20] 0.985 | [21] 0.987 | [22] 0.988 | [23] 0.989 | [24] 1.01 | [25] 1.1 | [26] 0.944 | [2] 0.967 | [27] 1.07 | [28] 1.05 | [29] 1.01 | [30] 0.988 | [31] 1.15 | [32] 0.956 | [33] 1 | [34] 0.996 | [35] 0.986 | [36] 1.13 | [37] 0.965 | [38] 1.02 | [39] 0.986 | [40] 0.982 | [41] 1.05 | [42] 1.07 | [43] 1 | [44] 1 | [45] 1.01 | [46] 0.983 | [47] 1.01 | [48] 0.99 | [49] 0.986 | [50] 0.994 | [51] 0.989 | [52] 1.12 | [53] 0.99 | [54] 0.985 | [55] 0.999 | [56] 0.986 | [57] 0.994 | [58] 1.01 | [59] 1.02 | [60] 1.09 | [61] 0.99 | [62] 0.973 | [63] 0.983 | [64] 0.975 | [65] 0.987 | [66] 1.04 | [67] 0.991 | [68] 0.996 | [69] 0.992 | [70] 0.999 | [71] 0.987
